The results in this text go back to PubChem BioAssay (NCATS).

Calls of active or inactive are those of the source. Calls come from the whole dose curve; as a rule, active = well fitted curve in the direction sought with a large enough effect; inconclusive = small, poorly fitted or top-dose-only effect, or another doubt; inactive = no such curve, though single readings can be large; an effect the other way counts as inactive or inconclusive.

Sequence of Alpha-galactosidase A (Homo sapiens) (P06280 whole entry, looked up): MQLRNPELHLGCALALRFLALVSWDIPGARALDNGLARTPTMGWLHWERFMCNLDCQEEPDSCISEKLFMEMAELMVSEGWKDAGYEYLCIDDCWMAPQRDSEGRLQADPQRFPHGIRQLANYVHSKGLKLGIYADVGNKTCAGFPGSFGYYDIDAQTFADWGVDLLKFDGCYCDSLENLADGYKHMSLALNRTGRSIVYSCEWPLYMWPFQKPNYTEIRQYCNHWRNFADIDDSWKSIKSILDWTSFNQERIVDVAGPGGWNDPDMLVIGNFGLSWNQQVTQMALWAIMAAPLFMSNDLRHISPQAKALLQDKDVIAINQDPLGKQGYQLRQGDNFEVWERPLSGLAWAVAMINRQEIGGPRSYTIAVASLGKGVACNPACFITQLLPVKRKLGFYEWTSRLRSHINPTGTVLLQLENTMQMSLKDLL

Tested on in the first experiment: not listed separately
Nature of the experiment: Confirmation and Secondary Assay for Modulators of Hemoglobin Beta Chain Splicing at IVS2 705 locus (AID 930).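 Note: HeLa cells stably expressing the EGFP-705 splicing reporter; GFP fluorescence per well restored by corrected splicing of the IVS2-705 intron in EGFP.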 The following applies: HeLa EGFP-705 splicing reporter, GFP fluorescence, 48 h; series mostly up to 46.1 µM. The gist of the method:
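Splice-correction reporter: EGFP cDNA split by beta-globin intron 2 bearing the 705 mutation, stably in HeLa. Compound incubation 2 days, 37C; fluorescent objects 5-250 µm summed per well.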
As to `CN1C[C@H](C(=O)N[C@@]2(C)O[C@@]3(O)C4CCCN4C(=O)C(Cc4ccccc4)N3C2=O)C[C@H]2c3cccc4[nH]cc(c34)C[C@H]21` (some centres undefined), the call was inactive.
The same measure, in the same setting: as for `C[N+]1(C)C2CC(OC(=O)C(CO)c3ccccc3)CC1C1OC12` (centres undefined), the entry is “inactive”; as for `NCC1O[C@H](O[C@@H]2C(O)[C@H](O[C@H]3OC(CO)C(O)C(N)C3O)[C@@H](N)C[C@H]2N)[C@@H](N)CC1O` (some centres undefined), “inactive”; as for `CC(=O)OC1CCC2(C)C3=C(CCC2C1(C)C)[C@@]1(C)CCC(C(C)CCC=C(C)C)[C@@]1(C)CC3` (some centres undefined), “inactive”.
Still for that read-out and setting: as for `COc1cc2c(cc1OC)C1C(=O)c3c(cc4c(c3O)C=CC(C)(C)O4)OC1CO2` (centres undefined), the entry is “inactive”; as for `COc1cc2c(cc1OC)C1C(=O)c3c(O)cc4c(c3OC1CO2)C=CC(C)(C)O4` (centres undefined), “inactive”.
On the same count and under the same terms, to `CC(C)CC1C(=O)N2CCCC2C2(O)O[C@@](NC(=O)C3C=C4c5cccc6[nH]c(Br)c(c56)CC4N(C)C3)(C(C)C)C(=O)N12` (some centres undefined) belongs “inactive”; to `CNC1C(O)C2OC3OC(C)CC(=O)[C@@]3(O)O[C@H]2[C@H](NC)C1O` (some centres undefined), “inactive”.
As to `COC(=O)C1C(O)CC[C@H]2CN3CCc4c([nH]c5ccccc45)C3C[C@H]12` (some centres undefined), the molecule was classed as inactive.

In a further experiment the target is Alpha-galactosidase A (Homo sapiens) (UniProt P06280). The experiment in a line: Counterscreen for Glucocerebrosidase Inhibitors: qHTS Assay for Human alpha-Galactosidase at pH 4.5 (AID 992). The settings on record: purified enzyme, fluorogenic substrate; series mostly up to 76.9 µM. In short, it runs like this:
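Quantitative HTS: compounds tested from 0.7 nM up to 77 uM against 2 nM enzyme with 80 uM 4-MU alpha-D-galactopyranoside. The 20 min room-temperature reaction is stopped with 1M NaOH/1M glycine, pH 10.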
For the molecule `CC(C)(C)Oc1ccccc1Nc1nc(NCCO)nc(N2CCCC2)n1`, the call was inactive.
The same measure, in the same setting: to `CCc1nnc(NC(=O)c2ccc(NS(=O)(=O)c3ccccc3)cc2)s1` belongs “inactive”; to `CCCCCCCCCN1C[C@H](O)[C@@H](O)[C@H](O)[C@H]1CO`, “inactive”; to `Cc1cc(N2CCOCC2)nc2ccc(NC(=O)C3CCCCC3)cc12`, “inactive”.
On the same count and under the same terms, to `COc1ccc(Cl)cc1Nc1nc(NCCO)nc(N2CCCC2)n1` belongs “inactive”.

The target of the next experiment is alpha-glucosidase (Oryza sativa, rice) (UniProt Q653V4). Nature of the experiment: Counterscreen for Glucocerebrosidase Inhibitors: qHTS Assay for Rice alpha-Glucosidase at pH 5.0 (AID 997). The settings on record: rice alpha-glucosidase enzyme activity; series mostly up to 76.9 µM. In short, it runs like this: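 Rice alpha-glucosidase (4 nM final) with 400 uM 4-methylumbelliferyl-alpha-D-glucopyranoside in citrate buffer pH 5.0, 20 min at room temperature, stopped at pH 10; fluorescence 365/440 nm, compounds 0.7 nM–77 uM, AC50 from Hill fits.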
For the molecule `CC(C)(C)Oc1ccccc1Nc1nc(NCCO)nc(N2CCCC2)n1`, the result was inactive.
For the molecule `CCc1nnc(NC(=O)c2ccc(NS(=O)(=O)c3ccccc3)cc2)s1`, the result was inactive.
For the molecule `CCCCCCCCCN1C[C@H](O)[C@@H](O)[C@H](O)[C@H]1CO`, the call was inactive.
For the molecule `Cc1cc(N2CCOCC2)nc2ccc(NC(=O)C3CCCCC3)cc12`, the molecule was called inactive.
In the case of `COc1ccc(Cl)cc1Nc1nc(NCCO)nc(N2CCCC2)n1`, the result was inactive.
